Results from PubChem BioAssay (NCATS).
Results filed as inconclusive are left out. Calls of active or inactive are those of the source. Calls follow the shape of the dose curve; as a rule, active = well fitted curve in the direction sought with a large enough effect; inconclusive = small, poorly fitted or top-dose-only effect, or another doubt; inactive = no such curve, though single readings can be large; an effect the other way counts as inactive or inconclusive.

Tests used:
[1] = Quantitative High-Throughput drug screen in 47 multiple myeloma cell lines against the NCATS MIPE library collection: KMS12PE_JCRB cell viability assay (AID 1918972); also: nearly all actives have a fitted effect of over 30% in size
Outline: (§1)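 We plated 500 myeloma cells per well, pinned in MIPE 4.0 compounds, and incubated for 48 hours at 37C. ATP was then quantified with CellTiter-Glo, with DMSO and media-only wells defining 100% and 0%.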

[2] = Quantitative High-Throughput drug screen in 47 multiple myeloma cell lines against the NCATS MIPE library collection: KMS20_JCRB cell viability assay (AID 1918973); also: nearly all actives have a fitted effect of over 45% in size
Outline: as §1

[3] = Quantitative High-Throughput drug screen in 47 multiple myeloma cell lines against the NCATS MIPE library collection: KMS26_JCRB cell viability assay (AID 1918975); also: nearly all actives have a fitted effect of over 45% in size
Outline: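 Relative luminescence from CellTiter-Glo served as the viability signal, referenced to DMSO-treated (100%) and cell-free medium (0%) controls. Treatment lasted 48 hours at 37C with 500 cells per well.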

[4] = Quantitative High-Throughput drug screen in 47 multiple myeloma cell lines against the NCATS MIPE library collection: MMM1_PLB cell viability assay (AID 1918976); also: nearly all actives have a fitted effect of over 35% in size
Outline: (§2)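 Plated at 500 cells per well, myeloma lines received MIPE 4.0 compounds by pin tool. Following 48 h culture at 37 °C, CellTiter-Glo luminescence gave viability relative to DMSO and media-only controls.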

[5] = Quantitative High-Throughput drug screen in 47 multiple myeloma cell lines against the NCATS MIPE library collection: MOLP8_DSMZ cell viability assay (AID 1918977); also: nearly all actives have a fitted effect of over 45% in size
Outline: as §2

[6] = Quantitative High-Throughput drug screen in 47 multiple myeloma cell lines against the NCATS MIPE library collection: NCIH929_DSMZ cell viability assay (AID 1918978); also: nearly all actives have a fitted effect of over 35% in size
Outline: as §2

[7] = Quantitative High-Throughput drug screen in 47 multiple myeloma cell lines against the NCATS MIPE library collection: MM1S_ATCC cell viability assay (AID 1918980); also: nearly all actives have a fitted effect of over 45% in size
Outline: as §2

[8] = Quantitative High-Throughput drug screen in 47 multiple myeloma cell lines against the NCATS MIPE library collection: MM1R_ATCC cell viability assay (AID 1918981); also: nearly all actives have a fitted effect of over 35% in size
Outline: as §2

[9] = Quantitative High-Throughput drug screen in 47 multiple myeloma cell lines against the NCATS MIPE library collection: LP1_DSMZ cell viability assay (AID 1918982); also: nearly all actives have a fitted effect of over 35% in size
Outline: as §2

[10] = Quantitative High-Throughput drug screen in 47 multiple myeloma cell lines against the NCATS MIPE library collection: KMS28PE_JCRB cell viability assay (AID 1918983); also: nearly all actives have a fitted effect of over 35% in size
Outline: as §2

[11] = Quantitative High-Throughput drug screen in 47 multiple myeloma cell lines against the NCATS MIPE library collection: OCIMY5_PLB cell viability assay (AID 1918988); also: nearly all actives have a fitted effect of over 65% in size
Outline: as §2

[12] = Quantitative High-Throughput drug screen in 47 multiple myeloma cell lines against the NCATS MIPE library collection: OPM1_PLB cell viability assay (AID 1918989); also: nearly all actives have a fitted effect of over 40% in size
Outline: as §2

[13] = Quantitative High-Throughput drug screen in 47 multiple myeloma cell lines against the NCATS MIPE library collection: XG6_PLB cell viability assay (AID 1919865); also: nearly all actives have a fitted effect of over 40% in size
Outline: as §2

[14] = Quantitative High-Throughput drug screen in 47 multiple myeloma cell lines against the NCATS MIPE library collection: KMS21BM_JCRB cell viability assay (AID 1918974); details: ATP luminescence, 48 h; viability: at 45.8 µM (top of the series)
Outline: as §1

[15] = Quantitative High-Throughput drug screen in 47 multiple myeloma cell lines against the NCATS MIPE library collection: KMS34_JCRB cell viability assay (AID 1918985); also: nearly all actives have a fitted effect of over 40% in size
Outline: as §2

[16] = Quantitative High-Throughput drug screen in 47 multiple myeloma cell lines against the NCATS MIPE library collection: OCIMY7_PLB cell viability assay (AID 1918987); details: OCI-MY7 myeloma viability, CellTiter-Glo ATP, 48 h; viability (% of DMSO): at 45.8 µM (top of the series); also: nearly all actives have a fitted effect of over 65% in size
Outline: as §2

[17] = Quantitative High-Throughput drug screen in 47 multiple myeloma cell lines against the NCATS MIPE library collection: SKMM1_PLB cell viability assay (AID 1919863); details: SKMM1 myeloma viability, CellTiter-Glo ATP, 48 h; viability: stronger effect = lower value; also: nearly all actives have a fitted effect of over 35% in size
Outline: as §2

[18] = Quantitative High-Throughput drug screen in 47 multiple myeloma cell lines against the NCATS MIPE library collection: OCIMY1_PLB cell viability assay (AID 1918979); also: nearly all actives have a fitted effect of over 35% in size
Outline: as §2

[19] = Quantitative High-Throughput drug screen in 47 multiple myeloma cell lines against the NCATS MIPE library collection: L363_DSMZ cell viability assay (AID 1918984); details: L363 myeloma viability, CellTiter-Glo ATP luminescence, 48 h; viability (% of control): at 45.8 µM (top of the series); also: nearly all actives have a fitted effect of over 40% in size
Outline: as §2

[20] = Quantitative High-Throughput drug screen in 47 multiple myeloma cell lines against the NCATS MIPE library collection: U266_ATCC cell viability assay (AID 1919864); also: nearly all actives have a fitted effect of over 35% in size
Outline: as §2

Measured: Potency
Potency is read from the fitted curve at half-maximal effect.

COc1cccc(OC)c1-c1cc(C(=O)NC2(C(=O)O)C3CC4CC(C3)CC2C4)nn1-c1ccnc2cc(Cl)ccc12 (stereo unspecified)
active: [4] 14.8 µM | [7] 16.6 µM
inactive: [1] | [2] | [3] | [5] | [6] | [8] | [9] | [10] | [11] | [12] | [13]

CSc1cccc(Nc2ncc3cc(-c4c(Cl)cccc4Cl)c(=O)n(C)c3n2)c1
active: [1] 0.059 µM | [2] 0.0105 µM | [14] 0.0209 µM | [3] 9.35 µM | [5] 0.833 µM | [6] 13.2 µM | [8] 2.35 µM | [10] 2.35 µM | [15] 1.48 µM | [16] 0.0935 µM | [11] 0.296 µM | [17] 1.87 µM | [13] 0.118 µM

NS(=O)(=O)c1ccc(Nc2nc(OCC3CCCCC3)c3[nH]cnc3n2)cc1
inactive: [18]
active: [1] 20.9 µM | [2] 20.9 µM | [14] 4.18 µM | [4] 2.09 µM | [6] 4.18 µM | [7] 18.7 µM | [8] 14.8 µM | [19] 20.9 µM | [16] 13.2 µM | [11] 23.5 µM | [12] 20.9 µM | [20] 20.9 µM | [13] 2.96 µM

CC(C)[C@H](O)C(=O)N[C@@H](C)C(=O)N[C@@H]1C(=O)N(C)CCc2ccccc21
inactive: [1] | [2] | [3] | [18] | [8] | [9] | [19] | [15] | [11] | [12] | [20]
active: [4] 23.5 µM | [5] 0.0053 µM | [6] 16.6 µM | [13] 26.4 µM

CN(C(Cc1ccc(OS(=O)(=O)c2cccc3cnccc23)cc1)C(=O)N1CCN(c2ccccc2)CC1)S(=O)(=O)c1cccc2cnccc12 (stereo unspecified)
active: [1] 5.26 µM | [2] 2.64 µM | [3] 14.8 µM | [4] 5.9 µM | [6] 16.6 µM | [18] 7.43 µM | [7] 5.26 µM | [10] 10.5 µM | [16] 4.69 µM | [11] 13.2 µM | [12] 3.72 µM | [17] 9.35 µM | [20] 13.2 µM | [13] 13.2 µM

CC(=O)NCCC(=O)N[C@@H](CCC(N)=O)C(=O)N[C@@H](CO)C(=O)N[C@@H](CCC(N)=O)C(=O)N[C@@H](CCC(N)=O)C(=O)N[C@H](C(=O)N[C@@H](Cc1ccccc1)C(=O)N[C@]1(C)CCCCCCC=CCCC[C@@](C)(C(=O)N[C@@H](CCC(N)=O)C(=O)N[C@@H](CC(N)=O)C(N)=O)NC(=O)[C@H](CC(C)C)NC(=O)[C@H](CC(C)C)NC(=O)[C@@H](CCCNC(=N)N)NC(=O)[C@H](Cc2c[nH]c3ccccc23)NC(=O)[C@H](CC(C)C)NC(=O)[C@H](CC(N)=O)NC1=O)[C@H](C)O
active: [2] 18.7 µM | [3] 14.8 µM | [4] 5.26 µM | [6] 23.5 µM | [18] 20.9 µM | [7] 20.9 µM | [9] 20.9 µM | [10] 18.7 µM | [16] 20.9 µM | [12] 26.4 µM | [17] 16.6 µM
inactive: [1]

CCCCCOC(=O)Nc1nc(=O)n([C@@H]2O[C@H](C)[C@@H](O)C2O)cc1F (stereo partly specified)
inactive: [1] | [2] | [3] | [4] | [5] | [18] | [9] | [10] | [19] | [15] | [16] | [20]
active: [13] 3.32 µM

CCOC(=O)N1CCN([N+]([O-])=NOc2cc(ON=[N+]([O-])N3CCN(C(=O)OCC)CC3)c([N+](=O)[O-])cc2[N+](=O)[O-])CC1
active: [2] 2.64 µM | [3] 2.35 µM | [4] 6.62 µM | [5] 2.35 µM | [18] 7.43 µM | [7] 9.35 µM | [8] 2.09 µM | [9] 33.2 µM | [10] 5.9 µM | [16] 2.96 µM | [11] 2.35 µM | [17] 4.69 µM | [20] 7.43 µM | [13] 4.69 µM
inactive: [1]

CN(C)CCOc1ccc(-c2nc(-c3ccc4c(c3)CCC4=NO)c(-c3ccncc3)[nH]2)cc1
active: [1] 10.5 µM | [2] 6.62 µM | [14] 7.43 µM | [3] 18.7 µM | [4] 20.9 µM | [5] 14.8 µM | [6] 16.6 µM | [18] 20.9 µM | [7] 18.7 µM | [8] 18.7 µM | [9] 20.9 µM | [10] 23.5 µM | [19] 6.62 µM | [15] 13.2 µM | [11] 23.5 µM | [17] 20.9 µM | [20] 26.4 µM | [13] 16.6 µM

CCC(C)SSc1ncc[nH]1 (stereo unspecified)
active: [1] 9.35 µM | [2] 5.26 µM | [14] 8.33 µM | [3] 3.72 µM | [4] 7.43 µM | [5] 4.18 µM | [6] 3.72 µM | [18] 8.33 µM | [8] 5.26 µM | [9] 8.33 µM | [10] 11.8 µM | [19] 2.96 µM | [15] 4.18 µM | [16] 3.72 µM | [11] 5.26 µM | [12] 3.72 µM | [17] 11.8 µM | [20] 4.69 µM | [13] 7.43 µM
